Inconclusive results are not listed. A call without a number means that no potency is given here. Active and inactive are the calls of the source. Unless noted, calls follow the shape of the dose curve; as a rule, active = well fitted curve in the direction sought with a large enough effect; inconclusive = small, poorly fitted or top-dose-only effect, or another doubt; inactive = no such curve, though single readings can be large; an effect the other way counts as inactive or inconclusive.
What was measured:
[1] = Cell Viability - Hek293 (AID 427;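 active = compounds whose dose-response curve shows a full or clear partial loss of cell viability, called from curve shape rather than a numeric limit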;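 also: potency is read from the fitted curve at half-maximal effect; cells exposed to compound for 40 hours at 37 °C before reading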); conditions: qHTS
In short: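 AC50 values derive from Hill-modelled concentration-response of ATP-based luminescence, normalized between DMSO-only and 100 uM tamoxifen controls. Cells were exposed in complete culture medium for 40 hr at 37 °C before detection.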

[2] = Cell Viability - MRC5 (AID 434; calls by dose curve;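 also: potency is read from the fitted curve at half-maximal effect; potency reflects cytotoxicity seen as loss of intracellular ATP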); conditions: MRC5 lung fibroblast viability, qHTS
In short: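 MRC5 normal human lung fibroblasts, 1500 cells/well, exposed to compound for 40 hr at 37 C. Cellular ATP was read by CellTiter-Glo luminescence; data normalized to DMSO and 100 uM tamoxifen, with AC50 from Hill fits.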

[3] = molecular target: Mitogen-activated protein kinase 10 (Mus musculus) (UniProt Q61831); assay: JNK3 AlphaScreen Assay (AID 530; active = well fitted curve in either direction with a large enough effect, not every such curve was filed as active;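 also: kinase came from lysate of stimulated human HepG2 cells; signal reports phosphorylation of biotinylated GST-cJun 1-79 at Ser73 with 10 µM ATP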); conditions: JNK3 lysate, c-Jun phosphorylation; series mostly up to 57.1 µM
In short: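 Pre-activated (IL-1β/TNFα) JNK3 in HepG2 lysates phosphorylates biotin-GST-cJun(1-79), 10 uM ATP; anti-phospho-cJun(Ser73) AlphaScreen read at room temperature, pH 7.6 Tris buffer. Compounds pre-incubated 15 min as titrations.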

[4] = Cellular Toxicity (caspase-3) HepG2 (AID 654); conditions: HepG2 caspase-3 activation, luminescence, 0% = DMSO only, 100% = tamoxifen; series mostly up to 92.2 µM;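 also: cells exposed to compound for 16 hours before reading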
In short: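 HepG2 cells (1500/well) were treated 16 h at 37 °C in complete medium, then caspase 3/7 activity was read by Caspase-Glo luminescence. Data were normalized to DMSO and 100 uM tamoxifen; AC50 came from Hill-equation fits of qHTS concentration-response.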

[5] = MultiTox-Fluor Cytotoxicity Assay - LYMP1-001 - Live Cells (AID 947); conditions: LYMP1-001 lymphoblastoid cells, live-cell protease fluorescence viability; series mostly up to 92.2 µM
[6] = MultiTox-Fluor Cytotoxicity Assay - LYMP1-002 - Dead Cells (AID 960); conditions: LYMP1-002 lymphoblastoid cells, dead-cell protease fluorescence; series mostly up to 46.1 µM;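 also: cells exposed to compound for 16 h at 37 °C; nearly all actives have a fitted effect of over 60% in size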
In short: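 Human lymphoblastoid LYMP1-002 cells, 2500/well, treated 16 h at 37 C; dead-cell protease cleavage of bis-AAF-R110 read by fluorescence (485/520); normalized to DMSO and 15 uM tetraoctylammonium bromide; AC50 from Hill fit.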

[7] = Cell Viability - LYMP2-004 (AID 966); conditions: LYMP2-004 lymphoblastoid cell viability, qHTS; series mostly up to 92.2 µM; also: nearly all actives have a fitted effect of over 65% in size
In short: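 Lymphoblastoid LYMP2-004 cells, 2500 per well, were preincubated for 5 hr and then treated with compound for 24 h at 37 C in complete medium. Viability was read as cellular ATP by CellTiter-Glo luminescence, and AC50 values were taken from Hill fits to concentration-response data.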

[8] = Cell Viability - LYMP2-005 (AID 967); conditions: LYMP2-005 lymphoblastoid cell viability; series mostly up to 92.2 µM
In short: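 Acute cytotoxicity is scored as a concentration-dependent drop in intracellular ATP in human lymphoblastoid LYMP2-005 cells after 24 h compound treatment. ATP is quantified by luciferase luminescence, and AC50 is derived by Hill-equation modelling.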

[9] = Cell Viability - LYMP2-025 (AID 976); conditions: LYMP2-025 lymphoblastoid cell viability; series mostly up to 92.2 µM
In short: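 Human lymphoblastoid LYMP2-025 cells, 2500/well, exposed 24 h at 37 C in complete medium in 1536-well qHTS. Viability as cellular ATP by CellTiter-Glo luminescence; AC50 from Hill fits of concentration-response data.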

[10] = Cell Viability - LYMP2-016 (AID 984); conditions: LYMP2-016 lymphoblastoid cell viability, qHTS; series mostly up to 92.2 µM; also: nearly all actives have a fitted effect of over 55% in size
In short: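 Cells were seeded at 2500 per well and rested 5 hr before a 24 hr compound exposure at 37 C. Viability was then gauged as cellular ATP by luciferase luminescence, with AC50 values fitted to the Hill equation.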

[11] = Cell Viability - LYMP2-018 (AID 985); conditions: LYMP2-018 lymphoblastoid cells, viability (qHTS); series mostly up to 92.2 µM; also: nearly all actives have a fitted effect of over 50% in size
In short: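 Human lymphoblastoid LYMP2-018 cells, 2500/well, settled 5 hr at 37 C then exposed to compound 24 hr at 37 C; intracellular ATP measured by CellTiter-Glo luminescence. AC50 from Hill-equation concentration-response fits.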

[12] = Cell Viability - LYMP2-022 (AID 987); conditions: LYMP2-022 lymphoblastoid cell viability; series mostly up to 92.2 µM; also: nearly all actives have a fitted effect of over 55% in size
In short: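 LYMP2-022 lymphoblastoid cells (2500/well, complete medium) were treated with compounds for 24 hours at 37 C; intracellular ATP was then read by CellTiter-Glo luminescence after 30 min at room temperature. AC50 values were derived from Hill-equation fits.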

[13] = Cell Viability - LYMP2-024 (AID 988); conditions: LYMP2-024 lymphoblastoid cell viability; series mostly up to 92.2 µM; also: nearly all actives have a fitted effect of over 60% in size
In short: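 Human lymphoblastoid LYMP2-024 cells (2500/well) rested 5 hr, then treated with compound for 24 hr at 37 C in complete medium. Viability was measured as intracellular ATP by CellTiter-Glo luminescence. AC50 values came from Hill-equation fits.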

[14] = Cell Viability - LYMP1-002 - Assay at 24 hr (AID 993); conditions: LYMP1-002 lymphoblastoid cells viability; series mostly up to 92.2 µM
In short: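 Human lymphoblastoid LYMP1-002 cells (2500/well) treated 24 h at 37 °C; viability as intracellular ATP by CellTiter-Glo luminescence. Tetraoctylammonium bromide as positive control; AC50 from Hill-equation fits of qHTS concentration-response.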

[15] = molecular target: Peroxisome proliferator-activated receptor gamma (Homo sapiens) (UniProt P37231); assay: qHTS assay for small molecule agonists of peroxisome proliferator-activated receptor gamma signaling (AID 588536; active = well fitted curve in the direction sought with a large enough effect in the signal ratio, with a control signal flat, not every such curve was filed as active; the % refers to the signal ratio); conditions: HEK293 PPARg-UAS-bla, beta-lactamase ratio, 16 h, percent of rosiglitazone response, DMSO as zero; series mostly up to 76.7 µM
Peroxisome proliferator-activated receptor gamma (Homo sapiens), sequence (P37231 whole entry, looked up): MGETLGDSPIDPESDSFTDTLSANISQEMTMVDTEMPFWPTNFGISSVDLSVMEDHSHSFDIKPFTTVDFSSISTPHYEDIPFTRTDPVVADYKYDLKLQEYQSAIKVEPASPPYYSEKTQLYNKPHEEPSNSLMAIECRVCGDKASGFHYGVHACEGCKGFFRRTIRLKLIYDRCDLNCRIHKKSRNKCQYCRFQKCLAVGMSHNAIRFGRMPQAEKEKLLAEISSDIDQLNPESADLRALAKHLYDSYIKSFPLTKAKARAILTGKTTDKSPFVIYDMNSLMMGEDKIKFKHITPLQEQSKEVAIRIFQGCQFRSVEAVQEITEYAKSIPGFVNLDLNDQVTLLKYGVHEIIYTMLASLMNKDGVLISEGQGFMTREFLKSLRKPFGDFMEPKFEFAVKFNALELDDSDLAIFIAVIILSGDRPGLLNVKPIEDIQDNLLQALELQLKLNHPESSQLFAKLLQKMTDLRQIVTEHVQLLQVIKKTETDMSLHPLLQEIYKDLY
In short: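 HEK293 UAS-bla reporter line, 1% charcoal/dextran FBS; titration, 16 h, 37 C; CCF4 loading 2 h RT; fluorescence 460/530 nm. Normalized to rosiglitazone 2 uM = 100%, DMSO = 0%.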

[16] = qHTS assay for small molecule antagonists of retinoid X receptor alpha signaling (AID 588546); conditions: HEK293T RXRa-UAS-bla, beta-lactamase ratio, antagonist mode; measured here: W530 green channel, cytotoxicity proxy;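 also: cells stimulated with 9-cis-retinoic acid as agonist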
In short: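 Beta-lactamase reporter inhibition, read as CCF4 fluorescence ratio (ex 405, em 460/530 nm) after 2 h at RT. HEK293T UAS-bla cells, 2500/well, were stimulated with 9-cis-RA at 500 or 100 nM final alongside test compound for 18 h at 37 C.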

[17] = molecular target: Thyroid hormone receptor beta (Homo sapiens) (UniProt P10828); assay: qHTS assay for small molecule antagonists of thyroid hormone receptor beta signaling (AID 588547; active = well fitted inhibition curve with a large enough effect in the signal ratio, with a control signal flat, not every such curve was filed as active; the % refers to the signal ratio;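 also: cells stimulated with 0.4 nM T3 agonist during compound exposure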); conditions: TR-UAS-bla HEK293, beta-lactamase ratio, antagonist mode, 18 h
Thyroid hormone receptor beta (Homo sapiens), sequence (P10828 whole entry, looked up): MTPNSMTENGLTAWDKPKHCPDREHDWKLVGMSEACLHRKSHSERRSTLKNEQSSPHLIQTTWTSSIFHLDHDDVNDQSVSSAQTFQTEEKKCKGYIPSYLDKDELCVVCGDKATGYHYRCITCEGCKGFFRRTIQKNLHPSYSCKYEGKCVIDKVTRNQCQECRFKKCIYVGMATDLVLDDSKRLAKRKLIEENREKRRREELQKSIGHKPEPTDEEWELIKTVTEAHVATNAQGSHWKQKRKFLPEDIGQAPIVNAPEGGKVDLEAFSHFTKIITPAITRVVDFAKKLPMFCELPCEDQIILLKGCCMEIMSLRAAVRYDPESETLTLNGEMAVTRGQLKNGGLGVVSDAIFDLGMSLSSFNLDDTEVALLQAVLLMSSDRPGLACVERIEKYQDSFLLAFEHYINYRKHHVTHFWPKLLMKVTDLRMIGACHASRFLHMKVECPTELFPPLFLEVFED
In short: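 TR-UAS-bla GripTite HEK293 cells in 2% charcoal/dextran FBS medium; compounds 0.59 nM to 92 uM with T3 at 0.4nM final, 18 h at 37 C. Beta-lactamase read by CCF4 fluorescence (460/530 nm); Hill fits gave IC50 and efficacy.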

[18] = molecular target: Tumor necrosis factor (Homo sapiens) (UniProt P01375); assay: qHTS assay to identify small molecules that stimulate Tumor Necrosis Factor-alpha (TNF-alpha) secretion (AID 651757; active = well fitted curve in the direction sought with a large enough effect in the signal ratio; the % refers to the signal ratio); conditions: Human cells, HTRF 665/615 ratio; series mostly up to 92.2 µM
Tumor necrosis factor (Homo sapiens), sequence (P01375 whole entry, looked up): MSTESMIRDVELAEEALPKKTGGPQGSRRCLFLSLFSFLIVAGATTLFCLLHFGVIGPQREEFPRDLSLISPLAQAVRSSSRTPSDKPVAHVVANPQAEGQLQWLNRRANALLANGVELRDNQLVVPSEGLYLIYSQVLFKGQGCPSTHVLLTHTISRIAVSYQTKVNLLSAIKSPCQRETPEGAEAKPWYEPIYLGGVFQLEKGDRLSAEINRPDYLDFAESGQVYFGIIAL
In short: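 THP-1 cells (3000/well) exposed to compounds 17 hrs at 37 C. Secreted TNF-alpha detected by HTRF with cryptate- and XL665-labeled anti-TNF-alpha antibodies after 3 hr at room temperature.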

[19] = qHTS assay for small molecule agonists of retinoid X receptor alpha signaling (AID 588544); conditions: HEK293T RXRa-UAS-bla, beta-lactamase reporter, 18 h; 530 nm emission
[20] = molecular target: Thyroid hormone receptor beta (Homo sapiens) (UniProt P10828); assay: qHTS assay for small molecule agonists of thyroid hormone receptor beta signaling (AID 588545; calls by dose curve); conditions: TR-UAS-bla GripTite HEK 293, beta-lactamase ratio, agonist mode, 18 h; series mostly up to 76.7 µM
In short: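 TR-UAS-bla GripTite HEK 293 cells (2500/well, medium with 2% charcoal/dextran FBS) were treated in agonist mode for 18 h at 37 C, titrated. Beta-lactamase was read by CCF4 ratio after 2 h; normalized to 10 nM T3 (100%) and DMSO, Hill-fitted for EC50 and efficacy.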

Row | Compound | Potency [1] | Potency [2] | Potency [3] | outcome [4] | outcome [5] | Potency [6] | Potency [7] | Potency [8] | Potency [9] | Potency [10] | Potency [11] | Potency [12] | Potency [13] | Potency [14] | outcome [15] | max response [16] [%] | activity change % (negative = inhibition) [17] | outcome [18] | max response [19] [%] | Potency [20]
1 | CC(C)(COCC1CO1)COCC1CO1 (stereo not drawn) | > 92 µM (inactive) | > 92 µM (inactive) | inactive | inactive | inactive | inactive | inactive | inactive | inactive | inactive | inactive | inactive | inactive | inactive | inactive | 21.1 | -13.4% (inactive) | inactive |  | 
2 | CCOS(C)(=O)=O | > 92 µM (inactive) | > 92 µM (inactive) |  | inactive | inactive | inactive | inactive | inactive |  | inactive | inactive | inactive | inactive | inactive | inactive | -8.7 | -1.09% (inactive) | inactive | -9.22 | 
3 | O=S(=O)(O)F | > 92 µM (inactive) | > 92 µM (inactive) | inactive | inactive | inactive | inactive | inactive | inactive | inactive | inactive | inactive | inactive | inactive | inactive | inactive | -2.92 | 10% (inactive) | inactive | -13.3 | inactive
4 | Oc1cc(Cl)cc(Cl)c1 | > 92 µM (inactive) | > 92 µM (inactive) | inactive |  | inactive | inactive | inactive | inactive | inactive | inactive | inactive | inactive | inactive | inactive | inactive | -2.61 | 11.4% (inactive) | inactive | -13.2 | inactive
5 | BrC(Br)Br | > 92 µM (inactive) | > 92 µM (inactive) |  | inactive | inactive | inactive | inactive | inactive | inactive | inactive | inactive | inactive | inactive | inactive | inactive | -5.42 | -8.09% (inactive) | inactive | 0.74 | inactive
6 | C[N+](=O)[O-] | > 92 µM (inactive) | > 92 µM (inactive) | inactive | inactive | inactive | inactive | inactive | inactive | inactive | inactive | inactive | inactive | inactive | inactive | inactive | -7.25 | -5.27% (inactive) | inactive | -4.73 | inactive

From PubChem BioAssay (NCATS)
